# Source: paper PMC6925144, “A prospective compound screening contest identified broader inhibitors for Sirtuin 1” (Scientific Reports, 2019)
# Whole data set: some 3,200 compounds, median “TSA(without NAD+) / Primary screening (TSA) / delta Tm (K)” near -0.07, cut for the highest 2% near 0.37. The sample holds the highest values, similar compounds and a random draw of the others, so the mix is not that of the screen.
# Molecular target: NAD-dependent deacetylase Sirtuin 1 (human, UniProt Q96EB6)
# Test: primary screen, delta tm
# Design: single well (n = 1)
# Conditions: 10 µM
# Experimental: A total of 3,192 compounds extracted from the proposed lists were first screened by thermal shift assay (TSA), which determined a melting temperature shift (ΔTm) of Sirtuin 1 upon the addition of a test compound at a concentration of 10 µM (n = 1) with primary hit criteria of ΔTm > 0.45 K or ΔTm < −1.5 K. Primary hits (48 compounds) were retested in the same assay at three concentrations (5, 10, 20 µM, n = 4) for hit confirmation and for dose-dependency check. Secondary hits (41 compounds) were checked their selectivity for Sirtuin 1 based on counterscreening on unrelated protein targets (bovine carbonic anhydrase (CA) and recombinant SH2 domain of hABL1 kinase (ABL1)) at three different concentrations (5, 10, 20 µM, n = 4), which yielded 38 hit compounds, hereafter referred to as TSA hits. The TSA screening above was conducted in the absence of NAD+.
# Chain of NAD-dependent deacetylase Sirtuin 1 (Q96EB6 2-747 limits assumed): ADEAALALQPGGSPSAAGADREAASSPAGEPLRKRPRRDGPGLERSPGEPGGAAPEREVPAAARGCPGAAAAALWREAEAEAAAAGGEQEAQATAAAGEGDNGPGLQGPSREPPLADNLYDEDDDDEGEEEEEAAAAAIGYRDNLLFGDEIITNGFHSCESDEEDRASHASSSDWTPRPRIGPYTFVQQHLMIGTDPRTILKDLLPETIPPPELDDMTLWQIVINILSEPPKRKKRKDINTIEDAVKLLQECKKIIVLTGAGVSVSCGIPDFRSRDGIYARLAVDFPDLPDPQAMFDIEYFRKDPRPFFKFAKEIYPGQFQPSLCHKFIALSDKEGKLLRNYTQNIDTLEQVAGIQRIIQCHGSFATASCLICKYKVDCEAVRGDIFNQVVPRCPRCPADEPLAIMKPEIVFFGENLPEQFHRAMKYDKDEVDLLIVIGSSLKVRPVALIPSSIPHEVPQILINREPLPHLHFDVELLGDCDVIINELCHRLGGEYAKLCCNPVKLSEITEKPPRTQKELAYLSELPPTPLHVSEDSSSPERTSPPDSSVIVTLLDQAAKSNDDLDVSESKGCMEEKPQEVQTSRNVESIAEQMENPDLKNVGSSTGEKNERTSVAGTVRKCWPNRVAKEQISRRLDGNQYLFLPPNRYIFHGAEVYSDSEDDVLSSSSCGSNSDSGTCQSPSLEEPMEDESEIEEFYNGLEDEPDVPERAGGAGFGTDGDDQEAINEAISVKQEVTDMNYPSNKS
row,SMILES,TSA(without NAD+) / Primary screening (TSA) / delta Tm (K)
1,Cc1ccc(N(C)S(=O)(=O)c2cccc(C(=O)N(C)Cc3ccccc3Cl)c2)cc1,-0.24
2,CN(C(=O)Cc1ccc(NC(=O)NCc2ccc(-n3cncn3)nc2)cc1)c1ccccc1,0.08
3,Cc1sc2nc(CSc3ccccc3)nc(N3CCC(C(N)=O)CC3)c2c1C,0.52
4,Cc1cccc(-n2ccnc2SCC(=O)Nc2ccc(S(=O)(=O)Nc3nccs3)cc2)c1C,0.08
5,O=C1CCc2cc(NC(=O)c3cccnc3)ccc2N1,-0.04
6,NC(=O)c1cc2c(ccc3ccccc32)o/c1=N\c1ccc(Br)cc1,-0.32
7,Cc1oc2cc(OC(C)C(=O)NCc3ccco3)ccc2c(=O)c1-c1c(F)cccc1Cl (centres unmarked),-0.11
8,O=C1/C(=C\c2cc(Br)cc(Br)c2O)CC/C1=C\c1cc(Br)cc(Br)c1O,0.55
9,Cc1ccc(N(C)S(=O)(=O)c2cccc(C(N)=O)c2)cc1,-0.11
10,CCS(=O)(=O)N1CCN(c2ccc(C(N)=O)cc2)CC1,-0.15
11,CC(=O)Nc1ccc(CNCc2ccccc2CN2CCCC2)cc1,-0.12
12,Cc1ccc([N+](=O)[O-])cc1S(=O)(=O)Nc1ccc(C(=O)OC(C)C(=O)NC23CC4CC(CC(C4)C2)C3)cc1 (centres unmarked),0.86
13,COc1ccc(N(C)S(=O)(=O)c2cccc(C(=O)Nc3ccc(-n4cnnn4)cc3)c2)cc1,0.59
14,N#Cc1ccccc1Sc1ccccc1C(=O)Nc1ccc(-c2cn3cccnc3n2)cc1,-0.14
15,O=c1cc(CSc2nnc(-c3ccccc3)o2)c2cc3c(cc2o1)CCC3,-0.18
16,O=C(NC1(C(=O)N2CCN(C(=O)c3cnccn3)CC2)CCOC1)OCc1ccccc1 (centres unmarked),-0.12
17,Cc1ccc(N(C)S(=O)(=O)c2cccc(C(=O)Nc3ccccc3Cl)c2)cc1,0.07
18,CN(C)c1ccnc(N2CCCC(N3CCNC3=O)C2)n1 (centres unmarked),-0.18
19,CCCOCC(=O)O,-0.13
20,Cc1ccc(C23CC4CC(CC(C(=O)OCC(N)=O)(C4)C2)C3)cc1C,-0.22
21,NC(=O)C1CCN(c2nc(-c3cccnc3)nc3sc4c(c23)CCCC4)CC1,0.33
22,CN(c1ccccc1)S(=O)(=O)c1cccc(C(=O)Nc2ccccc2)c1,0.12

row,SMILES,TSA(without NAD+) / Primary screening (TSA) / delta Tm (K)
1,NC(=O)C1CCN(c2ncnc3sc4c(c23)CCCCC4)CC1,0.36
2,NS(=O)(=O)c1ccc(C(=O)Nc2ccc3c(c2)-c2ccccc2C3)cc1,0.23
3,NC(=O)c1ccc(C(=O)OCC(=O)c2cc3ccccc3o2)cc1,-0.38
4,Cc1ccc(N(C)S(=O)(=O)c2cccc(C(=O)Nc3cccc(C(=O)NC4CC4)c3)c2)cc1,0.06
5,COc1ccc(NC(=O)C2=COCCO2)cc1Cc1ccccc1,0.45
6,O=C(CCc1c[nH]c2ccccc12)Nc1cccc(S(=O)(=O)NCc2ccco2)c1,-0.01
7,NC(=O)COC(=O)c1ccc(OCC(=O)Nc2cccc(C(F)(F)F)c2)cc1,-0.02
8,O=C(CSc1nnnn1-c1ccc(O)cc1)N1N=C(c2ccc3ccccc3c2)CC1c1ccccc1 (centres unmarked),0.49
9,Cc1sc2ncnc(N3CCC(C(=O)Nc4sc5c(c4C(N)=O)CCCC5)CC3)c2c1C,0.16
10,COc1ccc(NC(=S)NN)cc1OC,0.37
11,CN(c1cccc(Cl)c1)S(=O)(=O)c1cccc(C(=O)Nc2ccc(C(N)=O)cc2)c1,0.08
12,CC1Cc2ccccc2N1c1ncnc2ccsc12 (centres unmarked),0.07
13,CN(Cc1ccccc1)C(=O)NCC1CCN(c2ccncc2)CC1,-0.02
14,COc1ccc(C(=O)C2=C(O)C(=O)N(CCCN3CCOCC3)C2c2ccc(OC)cc2)cc1 (centres unmarked),-0.13
15,NC(=O)Cc1ccc(NC(=O)c2cc(Br)ccc2Cl)cc1,-0.11
16,Cc1ccc(N(C)S(=O)(=O)c2cccc(C(=O)NNC(=O)CC34CC5CC(CC(C5)C3)C4)c2)cc1,0.45
17,CC(O)CC(C)(C)CNC(=O)Nc1ccc(F)cc1 (centres unmarked),-0.13
18,O=C1NC(=S)NC(=O)C1=Cc1cn(-c2ccccc2)nc1-c1cc2ccccc2o1,0.36
19,Cc1ccc(-c2nn(-c3ccccc3)cc2C(=O)Nc2cccc(S(=O)(=O)N3CCOCC3)c2)cc1,0.07
20,NC(=O)C1CCCN(c2ncnc3sc4c(c23)CCCC4)C1 (centres unmarked),-0.18
21,CCN(CC)CCNC(=O)c1ccc(NC(=O)CC2CCCC2)cc1,0.07
22,CC1CCc2[nH]c3ccc(C(=O)OCC(=O)NC(=O)NC45CC6CC(CC(C6)C4)C5)cc3c2C1 (centres unmarked),0.27
